Hits are enriched below; roughly 12% of the tested compounds scored in any of these assays.
Shiga inhibitor – blocks Shiga toxin action in Vero cells; Vero cells, Shiga toxin protein synthesis inhibition reporter; inhibition, % at 38.7 µM; 290,000 tested, 9.2% active; in the data active means inhibition mostly above about 28%, no sharp cut-off; inactive means mostly below about 43%; further: 0% is about no effect
MARV entry inh – blocks Marburg virus binding to or entry into cells; Potency, µM (doses to about 37.8 µM), inactives show at the top dose activity change, negative = inhibition, usual class: inhibitors; Marburg virus pseudotyped entry inhibition, cell reporter; 300,000 tested, 1.8% active; calls by dose curve; tested in HEK293 cells; further: potency means the concentration at half of the fitted maximal effect; on the % scale 0 is the no-effect control and ±100 the full control effect
Lassa entry inh – blocks Lassa virus binding to or entry into cells; Potency, µM (titrated, usually from 37.9 µM), for the others: top-dose activity change, negative = inhibition, usual class: inhibitors; 300,000 tested, 1.2% active; Lassa virus pseudotype entry inhibition, cell reporter; calls by dose curve; tested in HEK293 cells; further: potency means the concentration at half of the fitted maximal effect; on the % scale 0 is the no-effect control and ±100 the full control effect; nearly all actives have a fitted effect of over 50% in size
Cycloheximide cs – counter-screen hit for Shiga toxin inhibitors, cycloheximide; max response, %; cell reporter, cycloheximide protein synthesis inhibition counterscreen; 300,000 tested, 12% active; in the data active means max response mostly above about 13%, no sharp cut-off; inactive means mostly below about 14%; further: read at 38.3 µM for the half of the compounds with a filed dose; 0% is about no effect
Active calls of the source: *; ? = inconclusive; · = not tested or not shown; [ ] = dose if it differs, or a comment.

SMILES | Shiga inhibitor | MARV entry inh | Lassa entry inh | Cycloheximide cs
CCOC(=O)C1(Cc2cccc(OC)c2)CCN(Cc2ccc(C)s2)CC1 | -8.3 | 5.01µM* | 4.47µM* | -1.2
CCOc1ccc(NC(=O)C(=O)NCC2CCCN2CC)cc1 (centres undefined) | -3.8 | 21.5% | 2.7% | 0.6
C=CCOC(=O)C(C(C)=O)[C@@H](NC(=O)OC)c1ccco1 (some centres undefined) | · | 18.8%[14.2 µM] | · | ·
O=C(NCCOc1ccc(Cl)cc1)c1ccco1 | 10.8 | -5.1%[46.1 µM] | 28.3% | 1.7
CCOc1cc(CNCC(C)C)c(Cl)cc1OCC(=O)Nc1ccccc1 | -7.8 | ? | 14.9%[46.1 µM] | 8.4
COc1ccc2c(c1)-c1nc(NC(=O)c3cccc(Br)c3)sc1CC2 | · | 3.0%[46.1 µM] | -4.3%[46.1 µM] | ·
CCCC(=O)c1ccc(N2CCCCC2)c(F)c1 | 94.2* | -2.5% | 0.1% | 46.9*
COc1ccccc1CNC(=S)NCCc1ccccc1 | 46.7* | -1.2%[46.1 µM] | 15.7% | 12.5
Cc1csc(CN(C)C(=O)C2CCC(=O)N(CCCc3ccccc3)C2)n1 (centres undefined) | -12.0 | · | · | -1.9
CC(=O)NC(=S)NNC(=O)COc1ccc([N+](=O)[O-])cc1 | -18.4 | 3.3%[46.1 µM] | -1.2% | -0.5
CC(C)(C)c1ccc(C(=O)O/N=C(\N)c2ccccc2)cc1 | 74.2* | · | · | 59.9*
CN(C)S(=O)(=O)c1ccc(NC(=O)/C=C/c2ccccc2Cl)cc1 | 2.4 | ? | -20.4% | 1.1
COc1cc(/C=C(\C#N)c2nc3ccccc3[nH]2)ccc1OCc1ccc(F)cc1 | · | ? | -5.8%[46.1 µM] | ·
Cc1cccn2c(=O)c3cc(C(=O)NCCN4CCOCC4)c(=N)n(Cc4ccc(F)cc4)c3nc12 | -1.7 | ? | 5.62µM* | 1.4
COc1ccccc1C(=O)Nc1nc(-c2cccs2)c(NC(C)=O)s1 | 56.9* | 0.9% | -2.9% | 30.1*
Oc1ccccc1C1=Nc2nc3ccccc3n2C(c2ccccc2)C1 (centres undefined) | 84.4* | ? | ? | 49.2*
CCOC(=O)c1sc(=NC(=O)c2ccc(OC(C)C)cc2)n(C)c1C | -8.3 | 1.2%[46.1 µM] | 14.1% | -6.0
c1ccc2nc(SCc3cn4ccccc4n3)cnc2c1 | 63.6* | · | · | 39.9*
CC1=NN(c2ccc([N+](=O)[O-])cc2)C(=O)/C1=C\N(C)C | 17.9 | 7.8% | 7.3% | 22.0*
FC(F)(F)c1cnc(-c2cnc(-c3ccncc3)nc2)c(Cl)c1 | 20.5 | ? | -1.5% | 20.0*
Cc1cc(C)c2nc(-n3nc(C)cc3N)cc(C)c2c1 | 108.1* | ? | 3.5% | 25.7*
CCOC(=O)c1ccc(Nc2ncnc3ccc(C)cc23)cc1 | 9.6 | ? | -16.9% | 6.2
COC(=O)Cc1ccc(NC(=O)c2ccccc2Cl)cc1 | 35.4 | ? | ? | 28.2*
Nc1ncc(S(=O)(=O)NCc2ccccc2)cn1 | · | · | 17.7%[46.1 µM] | ·
N#C/C(=C\c1ccc([N+](=O)[O-])o1)c1nc2ccccc2[nH]1 | 47.6 | -1.4% | · | 17.3*
SMILES | Shiga inhibitor | MARV entry inh | Lassa entry inh | Cycloheximide cs
c1cncc(-c2nc(N3CCOCC3)c3ccccc3n2)c1 | 5.2 | ? | -4.8% | 4.0
Cc1ccc2oc(-c3ccc(NC(=O)c4cccnc4)cc3)nc2c1 | 62.0* | ? | ? | 70.0*
CC(Cc1ccccc1)NC(=O)c1ccc(N)cc1 (centres undefined) | 62.1* | 1.9% | 1.5% | 37.3*
COc1ccccc1NC(=O)Nc1ccncc1 | 34.0 | 6.3% | 13.1% | -1.5
Cc1ccc(NC(=O)NCc2cccn2C)cc1C | 58.8* | ? | 25.5%[46.1 µM] | 18.1*
COc1ccccc1CCNC(=O)c1ccoc1C | 32.4 | 16.8% | ? | 19.3*
CCOC(=O)c1cccc(NC(=O)N2CCC(CN3CCCCCC3)CC2)c1 | · | · | 29.7%[46.1 µM] | ·
Cc1ccc(S(=O)(=O)NCC(=O)OCC(=O)c2ccc(Cl)s2)cc1 | · | ? | 8.5% | ·
O=C(COC(=O)c1ccccc1)c1ccc(Br)cc1 | 115.2* | 25.2% | 20.9% | 47.3*
O=C(OCc1c(F)cccc1Cl)c1cccnc1Cl | 6.0 | 6.6%[46.1 µM] | 4.2% | -3.1
Cc1noc(C)c1C(=O)Nc1nc(-c2ccccc2Cl)cs1 | 65.7* | ? | 6.2% | 36.1*
Cc1ccc(NC(=O)CC2SC(=O)N(c3ccccc3)C2=O)cc1 (centres undefined) | 50.9* | 10.0% | 5.6% | 26.7*
O=C1C(SCCO)=C(SCCO)C(=O)c2ccccc21 | · | 3.98µM* | 2.59µM* | ·
CCOc1ccc(NC(=O)COC(=O)CCN2C(=O)C3CC=CCC3C2=O)cc1OCC (centres undefined) | · | -7.4% | 3.6% | ·
CCCn1ccc2c(OCC(=O)Nc3ccccc3C(=O)OCC)cccc2c1=O | · | · | -19.4%[46.1 µM] | ·
CCOC(=O)C(C)Sc1nnc(NC(=O)c2ccc3c(c2)OCO3)s1 (centres undefined) | 13.6 | -4.1% | -4.0% | 2.0
CCOC(=O)NC(=O)CSc1nc(C)cc(C)c1C#N | 16.8 | 0.1% | -19.5% | 21.9
CCC(=O)Nc1ccc(NC(=O)c2ccc3ccccc3c2)cc1 | · | -14.8% | 5.6% | 9.5
COc1ccc2nc(N(CCN(C)C)C(=O)c3ccc4c(c3)OCCO4)sc2c1 | -4.7 | · | · | 10.7
CSc1ccccc1OCc1cc(C(=O)N(C)Cc2ccc3nsnc3c2)no1 | 100.3* | 2.8% | -29.1% | 52.3*
CC(C)C(=O)N1CCN(c2ccc(NC(=S)NC(=O)c3cc4ccccc4o3)cc2)CC1 | 75.5* | ? | ? | 33.4*
COc1cc2c(cc1OC)-c1cc(Nc3ccccc3Br)nc(=O)n1CC2 | -0.5 | ? | -14.9%[46.1 µM] | 16.9*
Cc1ccc(C(C)C)c(OCC(=O)NNC(=O)C(C(C)C)N2C(=O)c3ccccc3C2=O)c1 (centres undefined) | -11.1 | -2.9% | 2.1% | -2.2
CCCN(CCC)S(=O)(=O)c1ccc(C(=O)NCc2ccco2)cc1 | -8.1 | 2.3% | 0.794µM* | 1.0
CCCCCCCCCCCCCCCCCC(=O)OC(CC(=O)O)C[N+](C)(C)C (centres undefined) | · | ? | -8.1% | ·
SMILES | Shiga inhibitor | MARV entry inh | Lassa entry inh | Cycloheximide cs
COc1cccc(C(=O)O/N=C(\N)c2ccccn2)c1 | -14.6 | · | · | -9.2
COc1cc(SC)ccc1C(=O)NCCOc1ccc(C)c(C)c1 | -5.3 | 2.7% | -24.1% | 2.7
O=C1c2ccc3c4c(ccc(c24)C(=O)N1CCCCO)C(=O)N(CCCCO)C3=O | 72.1* | · | · | 34.2*
CCOc1ccc(C(=O)NCC(c2ccc(Cl)cc2)N2CCCCC2)cc1 (centres undefined) | · | ? | -8.1%[46.1 µM] | ·
CC(=O)N/C(=C\c1ccccc1)C(=O)OCC(=O)N(C)C1CCS(=O)(=O)C1 (centres undefined) | · | 16.8% | 10.1% | ·
CCCn1nc2cc(C(=O)NC3CCCc4ccccc43)ccc2c1OCC (centres undefined) | -20.2 | · | · | -0.3
CCOC(=O)CN1C(=O)/C(=C/c2c(F)cccc2Cl)Oc2ccccc21 | 19.0* | ? | ? | 18.8*
COC(=O)c1nn(-c2nc(-c3cccc(OC)c3)cc(C(F)(F)F)n2)cc1[N+](=O)[O-] | 2.7 | 4.8%[46.1 µM] | 9.2%[46.1 µM] | -5.6
Cc1ccc(NC(=O)CSc2ncccc2C(=O)Oc2cccc([N+](=O)[O-])c2)cc1Cl | 75.1* | ? | ? | 10.8
O=C(CSc1ncccn1)n1c2c(c3ccccc31)CCCC2 | 52.4* | 9.1% | -1.8% | 32.8*
Cc1ccccc1-c1nnc(SCC(=O)N2CCCCC2)o1 | · | ? | -22.2%[46.1 µM] | ·
C=C(C)C1CC=C(C)/C(=N/NC(=O)c2ccc(NC(=O)c3cccc(C)c3)cc2)C1 (centres undefined) | 12.8 | -3.7% | -15.3% | -1.2
COc1cc2c(cc1OC)-c1cc(Nc3ccc4c(c3)OCCO4)nc(=O)n1CC2 | 78.3* | ? | 0.2% | 66.9*
NC(=O)c1ccc(Oc2ccc(Cl)cc2)c([N+](=O)[O-])c1 | -2.3 | · | · | -0.1
CC(C)c1nc(N2CCN(C(=O)c3ccccc3)CC2)c(C#N)c2c1COC(C)(C)C2 | -6.8 | 11.6µM* | ? | -3.5
O=C(CCNC(=O)c1ccccc1Cl)NCC(c1ccc(F)cc1)N1CCOCC1 (centres undefined) | · | -5.0% | -5.6%[46.1 µM] | ·
